From PMC10812921, “Transcriptional Coactivator BOB1 (OBF1, OCA-B) Modulates the Specificity of DNA Recognition by the POU-Domain Factors OCT1 and OCT2 in a Monomeric Configuration”

Tests used:
POU1 (OCT1 POU domain) = POU1 (OCT1 POU domain) (human, UniProt P14859 260-458); assay: EMSA-SELEX-seq; no BOB1; 20 mM Tris-HCl pH 7.6, 140 mM NaCl, 10% glycerol, 0.5 mM EDTA, 0.05% Triton X-100, 0.1 mg/mL BSA, 0.1 mg/mL poly(dI-dC), 5 mM DTT, room temperature, 20 min; high values mean tight binding; settings: protein: recombinant; dsDNA, one strand shown
Summary of the method: (§1)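 Binding preference means the percentage of sequenced 8-mers matching a motif pattern. Tagged POU-domain proteins (30 ng), expressed in E. coli BL21, purified under denaturing conditions and renatured, were mixed with 300 ng of a PCR-amplified double-stranded random 35-nt library, with or without 28 ng coactivator protein, for 20 min at RT in 20 μL Tris–HCl pH 7.6 binding buffer. Selection was repeated over four rounds of excising complex bands from native 6% PAGE, eluting and PCR amplification, followed by Illumina sequencing.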

POU2 (OCT2 POU domain) = molecular target: T1, POU2 (OCT2 POU domain) (human, UniProt P09086 175-386); assay: as above; settings: protein: recombinant; dsDNA, one strand shown
T1 sequence: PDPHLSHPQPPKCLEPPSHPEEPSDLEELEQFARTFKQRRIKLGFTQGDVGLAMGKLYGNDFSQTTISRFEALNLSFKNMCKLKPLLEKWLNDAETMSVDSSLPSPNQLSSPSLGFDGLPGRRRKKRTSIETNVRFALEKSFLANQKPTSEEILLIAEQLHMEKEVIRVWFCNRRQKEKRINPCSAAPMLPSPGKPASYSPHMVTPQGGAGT
Summary of the method: as §1

[1] = molecular target: POU1 (OCT1 POU domain);BOB1 (OBF1, OCA-B) (human;human, UniProt P14859;Q16633 260-458;1-256, |); assay: EMSA-SELEX-seq; with BOB1 (ternary complex band); 20 mM Tris-HCl pH 7.6, 140 mM NaCl, 10% glycerol, 0.5 mM EDTA, 0.05% Triton X-100, 0.1 mg/mL BSA, 0.1 mg/mL poly(dI-dC), 5 mM DTT, room temperature, 20 min; high values mean tight binding; settings: protein: recombinant;recombinant; copies: 1;1; dsDNA, one strand shown
Summary of the method: as §1

[2] = molecular target: T2, POU2 (OCT2 POU domain);BOB1 (OBF1, OCA-B) (human;human, UniProt P09086;Q16633 175-386;1-256, |); assay: as above; settings: protein: recombinant;recombinant; copies: 1;1; dsDNA, one strand shown
T2 sequence 1: T1 sequence
T2 sequence 2: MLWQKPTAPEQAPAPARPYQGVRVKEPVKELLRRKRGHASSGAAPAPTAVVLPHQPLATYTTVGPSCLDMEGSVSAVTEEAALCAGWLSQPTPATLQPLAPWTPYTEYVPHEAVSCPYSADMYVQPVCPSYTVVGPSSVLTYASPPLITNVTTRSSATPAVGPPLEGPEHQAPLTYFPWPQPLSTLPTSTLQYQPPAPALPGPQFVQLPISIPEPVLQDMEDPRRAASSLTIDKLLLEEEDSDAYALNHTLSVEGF
Summary of the method: as §1

Sequence of POU1 (OCT1 POU domain) (P14859 260-458): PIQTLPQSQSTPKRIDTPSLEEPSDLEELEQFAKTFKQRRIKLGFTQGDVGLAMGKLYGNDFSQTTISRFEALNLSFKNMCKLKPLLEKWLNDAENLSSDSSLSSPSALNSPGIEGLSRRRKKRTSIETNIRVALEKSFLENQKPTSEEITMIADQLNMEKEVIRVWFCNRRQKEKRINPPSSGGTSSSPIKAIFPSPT

Q: Which results are given for ACTATAAA?
A: binding signal (POU1 (OCT1 POU domain)): 0.0439 % of ANNNNAAN 8-mers; binding signal (POU2 (OCT2 POU domain)): 0.0403 % of ANNNNAAN 8-mers; binding signal [1]: 0.041 % of ANNNNAAN 8-mers; binding signal [2]: 0.0421 % of ANNNNAAN 8-mers

Q: How did the binding signal (POU1 (OCT1 POU domain)) turn out when AACTTAAT was run?
A: 0.0995 % of ANNNNAAN 8-mers

Q: What about the binding signal (POU2 (OCT2 POU domain)) of the same sequence?
A: 0.117 % of ANNNNAAN 8-mers

Q: And the binding signal [1]?
A: 0.0613 % of ANNNNAAN 8-mers

Q: And the binding signal [2]?
A: 0.0677 % of ANNNNAAN 8-mers

Q: For ACGGTAAC, which binding signal (POU1 (OCT1 POU domain)) is on record?
A: 0.0164 % of ANNNNAAN 8-mers

Q: What about the binding signal (POU2 (OCT2 POU domain)) of the same sequence?
A: 0.0259 % of ANNNNAAN 8-mers

Q: What about the binding signal [1] of the same sequence?
A: 0.0144 % of ANNNNAAN 8-mers

Q: What about the binding signal [2] of the same sequence?
A: 0.0239 % of ANNNNAAN 8-mers

Q: What does the source list for ATGTCAAT?
A: binding signal (POU1 (OCT1 POU domain)): 0.0828 % of ANNNNAAN 8-mers; binding signal (POU2 (OCT2 POU domain)): 0.0869 % of ANNNNAAN 8-mers; binding signal [1]: 0.0722 % of ANNNNAAN 8-mers; binding signal [2]: 0.0743 % of ANNNNAAN 8-mers

Q: For AGCGTAAT, which binding signal (POU1 (OCT1 POU domain)) is on record?
A: 0.0591 % of ANNNNAAN 8-mers

Q: What about the binding signal (POU2 (OCT2 POU domain)) of the same sequence?
A: 0.0748 % of ANNNNAAN 8-mers

Q: What about the binding signal [1] of the same sequence?
A: 0.0382 % of ANNNNAAN 8-mers

Q: And the binding signal [2]?
A: 0.0611 % of ANNNNAAN 8-mers

Q: Which results are given for AACTGAAT?
A: binding signal (POU1 (OCT1 POU domain)): 0.0885 % of ANNNNAAN 8-mers; binding signal (POU2 (OCT2 POU domain)): 0.108 % of ANNNNAAN 8-mers; binding signal [1]: 0.0562 % of ANNNNAAN 8-mers; binding signal [2]: 0.0735 % of ANNNNAAN 8-mers

Q: For ACCGCAAA, which binding signal (POU1 (OCT1 POU domain)) is on record?
A: 0.0179 % of ANNNNAAN 8-mers

Q: What about the binding signal (POU2 (OCT2 POU domain)) of the same sequence?
A: 0.0167 % of ANNNNAAN 8-mers

Q: What about the binding signal [1] of the same sequence?
A: 0.018 % of ANNNNAAN 8-mers

Q: And the binding signal [2]?
A: 0.0124 % of ANNNNAAN 8-mers

Q: Which results are given for AGGTCAAC?
A: binding signal (POU1 (OCT1 POU domain)): 0.0198 % of ANNNNAAN 8-mers; binding signal (POU2 (OCT2 POU domain)): 0.0288 % of ANNNNAAN 8-mers; binding signal [1]: 0.0269 % of ANNNNAAN 8-mers; binding signal [2]: 0.0289 % of ANNNNAAN 8-mers

Q: How did the binding signal (POU1 (OCT1 POU domain)) turn out when ATCACAAT was run?
A: 0.045 % of ANNNNAAN 8-mers

Q: What about the binding signal (POU2 (OCT2 POU domain)) of the same sequence?
A: 0.0518 % of ANNNNAAN 8-mers

Q: What about the binding signal [1] of the same sequence?
A: 0.039 % of ANNNNAAN 8-mers

Q: And the binding signal [2]?
A: 0.0487 % of ANNNNAAN 8-mers

Q: For AAATGAAG, which binding signal (POU1 (OCT1 POU domain)) is on record?
A: 0.17 % of ANNNNAAN 8-mers

Q: What about the binding signal (POU2 (OCT2 POU domain)) of the same sequence?
A: 0.188 % of ANNNNAAN 8-mers

Q: And the binding signal [1]?
A: 0.186 % of ANNNNAAN 8-mers

Q: What about the binding signal [2] of the same sequence?
A: 0.2 % of ANNNNAAN 8-mers

Q: With ATGCTAAA as the sequence, how does the binding signal (POU1 (OCT1 POU domain)) read?
A: 0.273 % of ANNNNAAN 8-mers

Q: And the binding signal (POU2 (OCT2 POU domain))?
A: 0.293 % of ANNNNAAN 8-mers

Q: And the binding signal [1]?
A: 0.0691 % of ANNNNAAN 8-mers

Q: And the binding signal [2]?
A: 0.0817 % of ANNNNAAN 8-mers

Q: With AGTCCAAG as the sequence, how does the binding signal (POU1 (OCT1 POU domain)) read?
A: 0.0236 % of ANNNNAAN 8-mers

Q: And the binding signal (POU2 (OCT2 POU domain))?
A: 0.0253 % of ANNNNAAN 8-mers

Q: And the binding signal [1]?
A: 0.0261 % of ANNNNAAN 8-mers

Q: And the binding signal [2]?
A: 0.0215 % of ANNNNAAN 8-mers

Q: With ACAATAAC as the sequence, how does the binding signal (POU1 (OCT1 POU domain)) read?
A: 0.0248 % of ANNNNAAN 8-mers

Q: What about the binding signal (POU2 (OCT2 POU domain)) of the same sequence?
A: 0.0259 % of ANNNNAAN 8-mers

Q: What about the binding signal [1] of the same sequence?
A: 0.0211 % of ANNNNAAN 8-mers

Q: What about the binding signal [2] of the same sequence?
A: 0.0248 % of ANNNNAAN 8-mers

Q: For AGTTCAAA, which binding signal (POU1 (OCT1 POU domain)) is on record?
A: 0.0355 % of ANNNNAAN 8-mers

Q: And the binding signal (POU2 (OCT2 POU domain))?
A: 0.0357 % of ANNNNAAN 8-mers

Q: And the binding signal [1]?
A: 0.0386 % of ANNNNAAN 8-mers

Q: What about the binding signal [2] of the same sequence?
A: 0.0421 % of ANNNNAAN 8-mers

Q: For ATCACAAA, which binding signal (POU1 (OCT1 POU domain)) is on record?
A: 0.0332 % of ANNNNAAN 8-mers

Q: And the binding signal (POU2 (OCT2 POU domain))?
A: 0.0374 % of ANNNNAAN 8-mers

Q: And the binding signal [1]?
A: 0.0539 % of ANNNNAAN 8-mers

Q: What about the binding signal [2] of the same sequence?
A: 0.0438 % of ANNNNAAN 8-mers
